Results filed as inconclusive are left out. Active and inactive are the calls of the source. Calls come from the whole dose curve; as a rule, active = well fitted cell-killing curve with a large enough effect; inconclusive = small, poorly fitted or top-dose-only effect, or effect the other way; inactive = no such curve, though single readings can be large or run the other way.
Assay: Quantitative High-Throughput drug screen in 47 multiple myeloma cell lines against the NCATS MIPE library collection: Karpas25_ECACC cell viability assay (AID 1918968; note: nearly all actives have a fitted effect of over 35% in size)
Details: Karpas25 myeloma viability, CellTiter-Glo ATP, 48 h; series mostly up to 45.8 µM
Source text: PI: Beverly A. Mock Ph.D.
Laboratory of Cancer Biology and Genetics,
Center for Cancer Research, National Cancer Institute,
National Institute of Health, Bethesda, Maryland
Drug resistance and disease progression are common in multiple myeloma (MM) patients, underscoring the need for new therapeutic combinations. […] We hypothesized that effective combinations would reduce MYC expression and enhance p16 activity. […] These preclinical data identify potentially useful drug combinations for evaluation in drug-resistant MM and reveal potential mechanisms of combined drug sensitivity.
Described herein is the primary MIPE qHTS used to cherrypick compounds. Validated compounds were then further tested for potential synergistic activiy.
[1] Peat TJ, Gaikwad SM, Dubois W, Gyabaah-Kessie N, Zhang S, Gorjifard S, Phyo Z, Andres M, Hughitt VK, Simpson RM, Miller MA, Girvin AT, Taylor A, Williams D, D'Antonio N, Zhang Y, Rajagopalan A, Flietner E, Wilson K, Zhang X, Shinn P, Klumpp-Thomas C, McKnight C, Itkin Z, Chen L, Kazandijian D, Zhang J, Michalowski AM, Simmons JK, Keats J, Thomas CJ, Mock BA. Drug combinations identified by high-throughput screening promote cell cycle transition and upregulate Smad pathways in myeloma. Cancer Lett. 2023 Aug 1;568:216284. doi: 10.1016/j.canlet.2023.216284. Epub 2023 Jun 24. PMID: 37356470; PMCID: PMC10408729.
SEQUENCE No. (e.g., 1, 2, 3, etc.); […] (e.g., Cells, Incubation, Reagent, etc.); VALUE and DESCRIPTION.
1; Cells; 5 uL; white, solid bottom 1536-well Greiner assay plate.
2; Compounds; 23 nL; Kalypsis pin tool (Wako USA) equipped with a 1536-well pin head to transfer to the assay plates.
3; Incubation; 48 hours; 37C incubation.
4; Reagent;5uL; CellTiter Glo (Promega).
5; Detector; 425V; Luminescence; Viewlux PerkinElmer.
NOTES (numbers refer to Sequence numbers above)
1. The cell-based screening methods employed in this study were like those previously published. Briefly, the corresponding myeloma cell lines were screened in 1,536-well plates with 500 cells, 5-uL per well for inhibition of cell viability (assessed by measuring ATP levels with CellTiterGlo).
2. NCATS MIPE 4.0 library of approved and investigational drugs were added using the Kalypsis pin tool. Wells treated with DMSO only for 100% viability and media only wells for 0% viability were used as controls.
3. The assay plates were covered and incubated for 48 hours in a 37C, 5% CO2 incubator with controlled humidity.
4. After 48 hours, CellTilter-GloTM luminescent substrate mix (Promega) reagent was added to the assay plate and plates we incubated for 5 min at room temperature.
5. Signal was measured as median relative luminescence units on a ViewLux (PerkinElmer) multiplate reader.
[1] Heske CM, Davis MI, Baumgart JT, Wilson K, Gormally MV, Chen L, Zhang X, Ceribelli M, Duveau DY, Guha R, Ferrer M, Arnaldez FI, Ji J, Tran HL, Zhang Y, Mendoza A, Helman LJ, Thomas CJ. Matrix Screen Identifies Synergistic Combination of PARP Inhibitors and Nicotinamide Phosphoribosyltransferase (NAMPT) Inhibitors in Ewing Sarcoma. Clin Cancer Res. 2017 Dec 1;23(23):7301-7311. doi: 10.1158/1078-0432.CCR-17-1121. Epub 2017 Sep 12. PMID: 28899971; PMCID: PMC6636827.
In the case of `COc1cc(Nc2ncc(F)c(Nc3ccc4c(n3)N(COP(=O)(O)O)C(=O)C(C)(C)O4)n2)cc(OC)c1OC`, the Potency is reported as 3320 nM (active).
With `CC(C)[C@H](C(=O)Nc1ccc(C(=O)NO)cc1)c1ccccc1` the Potency was 418 nM (active).
For `CCNC(=O)Nc1ccc2ncc(Nc3ccc(C)cc3)nc2n1`, the Potency was 5900 nM (active).
With `CCCCN1CCC(CNC(=O)c2c3n(c4ccccc24)CCCO3)CC1` the Potency was 8330 nM (active).
In the case of `COC(=O)Nc1ccc(-c2nc(N3CCOCC3)c3cnn(C4CCN(Cc5cccnc5)CC4)c3n2)cc1`, the Potency is reported as 118 nM (active).
For `CN(C)c1nc(Cc2ccc(NC(=O)c3ccc4ccccc4c3)cc2)nc(Cl)c1CC(=O)O`, the Potency was “inactive”.
In the case of `C[C@@H](Oc1cc(-n2cnc3ccc(CN4CCN(C)CC4)cc32)sc1C(N)=O)c1ccccc1C(F)(F)F`, the Potency is reported as 20900 nM (active).
For `O=C(O)CCCc1c[nH]c2ccccc12`, the Potency was “inactive”.
With `O=C(Cc1ccc(-c2ccc(OCCN3CCOCC3)cc2)cn1)NCc1ccccc1` the Potency was 41.8 nM (active).
In the case of `CC1(C)OC2=C(C(=O)c3ccccc3C2=O)[C@H](NCc2ccccc2)[C@H]1O`, the Potency is reported as 590 nM (active).
For `COCCOc1ccc2c(c1)ncn2-c1ccc2cccc(N3CCC(N)CC3)c2n1`, the Potency was 66.2 nM (active).
In the case of `NCC(=O)Nc1ccc(-n2nc(C(F)(F)F)cc2-c2ccc3c(ccc4ccccc43)c2)cc1`, the Potency is reported as 16600 nM (active).
For `Cn1c2cc(S(C)=O)sc2c2cnn(Cc3cccc(N)c3)c(=O)c21` (stereo not given), the Potency was “inactive”.
For `Cc1c(CN2CCN(S(C)(=O)=O)CC2)sc2c(N3CCOCC3)nc(-c3cnc(N)nc3)nc12`, the Potency was 18.7 nM (active).
With `COc1cc2c(cc1-c1c(C)noc1C)ncc1[nH]c(=O)n([C@H](C)c3ccccn3)c12` the Potency was 4690 nM (active).
In the case of `CCc1c2c(nc3ccc(O)cc13)-c1cc3c(c(=O)n1C2)COC(=O)[C@]3(O)CC`, the Potency is reported as 66.2 nM (active).
In the case of `NC(=O)c1c(OCc2c(F)cc(Br)cc2F)nsc1NC(=O)NCCCCN1CCCC1`, the Potency is reported as 8330 nM (active).
For `CC(C)C[C@H](NC(=O)CNC(=O)c1cc(Cl)ccc1Cl)B(O)O`, the Potency was 41.8 nM (active).
For `O=C(CCCCCCNC(=O)c1cnc(N(c2ccccc2)c2ccccc2)nc1)NO`, the Potency was 4180 nM (active).
For `COc1ccc(C=Cc2cc(OC)c(OC)c(OC)c2)cc1O`, the Potency was “inactive”.
With `O=C(Nc1cn[nH]c1-c1nc2ccc(CN3CCOCC3)cc2[nH]1)NC1CC1` the Potency was 1870 nM (active).
In the case of `Nc1ccn([C@@H]2CS[C@H](CO)O2)c(=O)n1`, the Potency is reported as 24100 nM (active).
For `Cc1cn(-c2cc(NC(=O)c3ccc(C)c(Nc4nccc(-c5cccnc5)n4)c3)cc(C(F)(F)F)c2)cn1`, the Potency was “inactive”.
In the case of `O=C(O)c1ccc2c(c1)nc(Nc1cccc(Cl)c1)c1ccncc12`, the Potency is reported as 2640 nM (active).
With `C[C@@H]1CN(CC(=O)Nc2ccc3c(c2)Cc2cccc(-c4cc(=O)cc(N5CCOCC5)o4)c2S3)C[C@H](C)O1` the Potency was 4180 nM (active).
With `CC[C@@H]1C(=O)N(C)c2cnc(Nc3ccc(C(=O)NC4CCN(C)CC4)cc3OC)nc2N1C1CCCC1` the Potency was 4690 nM (active).
In the case of `CCCCCCCCCC(=O)N[C@@H](Cc1c[nH]c2ccccc12)C(=O)N[C@H](CC(N)=O)C(=O)N[C@@H](CC(=O)O)C(=O)N[C@@H]1C(=O)NCC(=O)N[C@@H](CCCN)C(=O)N[C@@H](CC(=O)O)C(=O)N[C@H](C)C(=O)N[C@@H](CC(=O)O)C(=O)NCC(=O)N[C@H](CO)C(=O)N[C@@H]([C@@H](C)CC(=O)O)C(=O)N[C@@H](CC(=O)c2ccccc2N)C(=O)O[C@@H]1C`, the Potency is reported as “inactive”.
For `Cc1ccc(CN2CCNCC2)cc1NC(=O)CNc1ccc(F)c(F)c1`, the Potency was 5900 nM (active).
In the case of `Cc1ccc(C(=O)Nc2cccc(C(F)(F)F)c2)cc1-c1ccc2nc(NCCN3CCOCC3)ncc2c1`, the Potency is reported as 5260 nM (active).
With `CCOC(=O)C1=C(C)NC2=C(C(=O)CC(C)(C)C2)C1c1ccc(-c2ccccc2)cc1` (stereo not given) the Potency was 20900 nM (active).
For `COc1cc2c(Oc3ccc(-c4cnc(Nc5ccc(F)cc5)n(C)c4=O)cc3F)ccnc2cc1OCCCN1CCOCC1`, the Potency was 1870 nM (active).
With `Cc1cc(Nc2cc(CN3CCOCC3)c3nc(C)c(Cc4ccc(Cl)cc4F)n3n2)n[nH]1` the Potency was 20900 nM (active).
For `Cc1cc(Nc2ncnc3ccc(-c4ccc(CNCCS(C)(=O)=O)o4)cc23)ccc1Oc1ccn2ncnc2c1`, the Potency was 332 nM (active).
For `Cn1cc(-c2[nH]c3cc(NC(=O)[C@H](N)C4CCCCC4)cc4c3c2C=NNC4=O)cn1`, the Potency was 935 nM (active).
With `Nc1ncnc2c1c(-c1cccc(OCc3ccccc3)c1)cn2C1CC(CN2CCCC2)C1` (stereo not given) the Potency was 148 nM (active).
For `Cc1cc(Nc2nc(N[C@@H](C)c3ccc(F)cc3)c(C#N)cc2F)n[nH]1`, the Potency was 1480 nM (active).
For `CCCCOc1c(C(=O)c2c(F)cc(C)cc2F)cnc2n[nH]cc12`, the Potency was 4690 nM (active).
With `c1nc2nc(Nc3ccc(N4CCOCC4)cc3)nc(NC3CCCCC3)c2[nH]1` the Potency was 5260 nM (active).
For `C1=CCOCc2cc(ccc2OCCN2CCCC2)Nc2nccc(n2)-c2cccc(c2)OCC1`, the Potency was 1660 nM (active).
For `Cn1cc(-c2ccncc2)c(-c2ccc(OCc3ccc4ccccc4n3)cc2)n1`, the Potency was 1480 nM (active).

From PubChem BioAssay (NCATS)
Potency is the fitted concentration of half-maximal effect.
